An excerpt weighted towards active compounds, which were near 2.3% of everything screened.
CHRM1 agonist – activates human CHRM1 receptor; activation, % at 3 µM; 360,000 tested, 0.33% active; P11229; CHO-K1 hM1, Fluo-8 calcium fluorescence, agonist mode; 0% DMSO, 100% acetylcholine EC100;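 active = activation above the run's mean compound activation plus 3 SD, cut at about 16% in these data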;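 note: peak over basal fluorescence ratio within a 140 s kinetic read after compound addition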
Target sequence (P11229 whole entry, looked up): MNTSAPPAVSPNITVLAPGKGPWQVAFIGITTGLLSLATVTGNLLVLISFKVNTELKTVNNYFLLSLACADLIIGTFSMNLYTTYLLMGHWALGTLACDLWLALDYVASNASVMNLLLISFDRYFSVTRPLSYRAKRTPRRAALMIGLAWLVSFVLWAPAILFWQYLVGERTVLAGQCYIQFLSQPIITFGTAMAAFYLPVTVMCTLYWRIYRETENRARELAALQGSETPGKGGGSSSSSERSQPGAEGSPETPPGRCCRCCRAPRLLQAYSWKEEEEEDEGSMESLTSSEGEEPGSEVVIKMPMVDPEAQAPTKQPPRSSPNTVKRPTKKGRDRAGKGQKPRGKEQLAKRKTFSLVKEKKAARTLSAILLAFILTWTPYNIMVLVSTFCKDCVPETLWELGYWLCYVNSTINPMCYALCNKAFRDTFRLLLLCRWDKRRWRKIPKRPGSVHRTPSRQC
CHRM1 PAM – potentiates human M1 receptor response to acetylcholine; P11229; activation, % at 3 µM; 360,000 tested, 0.088% active; CHO-K1 hM1, Fluo-8 calcium fluorescence, ACh EC20; 0% = ACh EC20, 100% = maximal ACh; AID 588819; in the data active = activation above about 19%, passing the limit was not always enough
M1 PAM parental – nonselective activator or artifact in parental CHO-K1 calcium assay | activation, % at 3 µM | 360,000 tested, 0.02% active | ATP EC20, Fluo-8 calcium fluorescence; 0% at ATP EC20, 100% at ATP max;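 active = activation above the run cutoff, the mean activation of all test compounds plus 3 SD, cut at about 40% in these data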;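 note: peak over basal fluorescence ratio in a 140 s read after ATP addition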
CHO-K1 Ca antag – nonselective inhibitor or artifact in parental CHO-K1 cells; ATP-induced calcium, Fluo-8 fluorescence; inhibition, % at 3 µM; 360,000 tested, 0.6% active; AID 602250;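 active = inhibition above a per-plate cutoff, the plate's mean sample inhibition plus 3 SD, cut at about 24% in these data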;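 note: 0% = DMSO plus EC80 ATP and 100% = DMSO alone without ATP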
CHRM1 antagonist – human CHRM1 antagonism. 360,000 tested, 1.3% active. inhibition, % at 3 µM. CHO-K1 hM1, Fluo-8 calcium fluorescence, ACh EC80 antagonist;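 active = percent inhibition above its own plate's cutoff, namely the mean of that plate's compound wells plus 3 SD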;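 note: peak over basal fluorescence ratio during 140 s after agonist addition; 0% = ACh EC80 plus DMSO and 100% = DMSO alone without agonist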
M1 ag parental – nonselective activator or artifact in parental CHO-K1 cells | Fluo-8 calcium fluorescence; scaled to maximal ATP response, vehicle zero | activation, % at 3 µM | 360,000 tested, 0.48% active | AID 602248; in the data active = activation above about 15%;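 note: untransfected CHO-K1 host cells lacking M1 receptor as counterscreen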
* = called active by the depositor.

SMILES | CHRM1 agonist | CHRM1 PAM | M1 PAM parental | CHO-K1 Ca antag | CHRM1 antagonist | M1 ag parental
COc1cc(NC(=O)c2ccco2)c(OC)cc1NC(=O)Nc1ccccc1Cl | -4.8 | -20.7 | 3.2 | -18.0 | 30.4* | 0.9
O=C(Cn1ccc(NC(=O)OCc2ccccc2)nc1=O)NCCCn1ccnc1 | -6.3 | 5.5 | 9.0 | -12.2 | -7.0 | 0.3
CC1(C(=O)Nc2cccc(NS(C)(=O)=O)c2)CCN1CCc1ccccc1 (centres undefined) | -3.9 | -2.8 | 11.4 | -11.2 | -3.5 | 4.9
CCSc1nsc(NC(=O)Nc2ccccc2Cl)n1 | -0.3 | -12.8 | -16.1 | 27.9* | 18.2 | 6.9
FC(F)(F)c1ccc(CN2C[C@@H]3C(c4ccc(C(F)(F)F)cc4)C4(c5cccnc5)CC3(C4)[C@H]2c2ccccc2)cc1 (some centres undefined) | -8.2 | 2.1 | 6.9 | -9.4 | -5.8 | 0.8
Cc1ccc(-c2csc(NC(=O)c3cc([N+](=O)[O-])ccc3N3CCOCC3)n2)cc1 | -1.8 | 3.7 | 5.5 | -3.2 | -11.3 | 0.1
Nc1nc2ccccc2n1S(=O)(=O)c1ccc(Cl)cc1 | -11.4 | -33.7 | -4.1 | 3.0 | 78.7* | 0.1
CC(C)CC1CCCCC1OC(=O)C[N+]1(C)CCCCC1 (centres undefined) | -14.2 | -35.6 | 16.2 | -11.4 | 95.5* | -0.1
Brc1cccc2sc(N3CCCC3)nc12 | -1.3 | -2.8 | 6.6 | -10.7 | -7.8 | 0.6
CCC(C(=O)NC1CCCCCC1)c1ccccc1 (centres undefined) | -7.8 | -3.5 | -24.6 | 10.9 | 1.5 | 0.1
Cc1cccc(S(=O)(=O)NC(=O)C2(C)CCN2C(=O)c2ccc(C3CCCCC3)cc2)c1 (centres undefined) | 0.4 | 10.0 | 1.8 | 4.1 | -10.1 | 0.1
CCCCCCCCCCOC(=O)Cn1c(COc2ccccc2OC)[n+](C)c2ccccc21 | 20.9* | -29.1 | -0.2 | 28.9* | 69.0* | 17.4*
COc1ccc(C2CC(=O)Oc3c(C(C)C)ccc(C)c32)cc1 (centres undefined) | 18.1* | 11.6 | 11.9 | 8.2 | -14.3 | 5.2
N#CC1CC(c2ccccc2)=NN1c1ccccc1[N+](=O)[O-] (centres undefined) | -6.2 | -4.9 | -12.8 | 23.8* | 4.7 | -0.1
CCCCOP(=O)(c1ccc(N(C)C)cc1)C(Nc1ccccc1)c1ccccc1 (centres undefined) | -3.4 | -13.6 | 13.6 | 10.8 | 30.0 | 26.6*
CCc1nc2ccc(C(=O)N(C)CCCN(C)C)cn2c1N(C)CCCc1ccccc1 | -10.2 | -26.7 | -11.1 | -8.1 | 31.7* | 0.0
CC1(C)CC1C(=O)Nc1ccc([N+](=O)[O-])cc1Br (centres undefined) | -7.3 | 13.2 | 4.0 | -2.3 | -8.2 | 0.2
Cc1nc2ccc(Cl)cc2c(-c2ccccc2Cl)c1CC(=O)O | -1.6 | 5.7 | -3.6 | 11.3 | -3.9 | 0.5
CC1(C)CC(NC(=O)C2CCN(S(=O)(=O)c3ccc(Cl)c(C(F)(F)F)c3)CC2)CC(C)(C)N1 | -8.5 | 11.5 | 11.4 | -20.9 | -14.9 | 0.7
CCC1(c2ccc(OC)cc2)NC(=O)N(CC(=O)N2CCc3ccccc32)C1=O (centres undefined) | 28.7* | -3.0 | 23.0 | 6.2 | 6.6 | 11.1
Cc1ccc(S(=O)(=O)N(C)c2ccc(OC(=O)c3cccs3)cc2)cc1C | -1.2 | -10.6 | -6.2 | 11.2 | 25.6 | 3.2
COc1cc(NC(=O)C[n+]2ccc(C(=O)c3ccccc3)cc2)cc(OC)c1 | -8.9 | 3.1 | 2.2 | -23.1 | -3.7 | 0.3
COC(=O)CCCC(=O)NCC1(N(C)Cc2ccccc2)Cc2ccccc2C1 | -6.8 | 11.5 | 7.8 | -2.2 | -13.9 | 1.3
O=c1[nH]ncc(N2CCN(Cc3ccccc3)CC2)c1Cl | -13.9 | -11.6 | -17.8 | 25.8* | 14.1 | -0.2
CC(C)CN1C(=S)SC(C)(C)C1n1oc(=O)n(-c2ccc(Cl)cc2)c1=O (centres undefined) | -7.7 | -30.1 | 20.1 | -13.0 | 51.4* | 1.0
SMILES | CHRM1 agonist | CHRM1 PAM | M1 PAM parental | CHO-K1 Ca antag | CHRM1 antagonist | M1 ag parental
Cn1c(=O)c2c(ncn2CC(=O)Nc2cc(S(=O)(=O)N3CCCCC3)ccc2Cl)n(C)c1=O | -3.0 | 9.1 | 12.8 | -13.5 | -17.4 | 1.4
CCCNC(=S)NC1CC2CCCC(C1)N2Cc1ccc(F)cc1 (centres undefined) | -9.3 | -22.6 | 2.3 | 0.0 | 48.1* | -0.7
CC(C)(C)C(=O)N1CCC[C@H]1C(O)(c1ccccc1)c1ccccc1 | -4.1 | 0.9 | -1.6 | 7.9 | -1.2 | -0.6
CCOC(=O)C1CCCN(C2=NC(=O)/C(=C/c3ccc(N(C)C)cc3)S2)C1 (centres undefined) | 24.4* | -1.5 | 0.6 | -6.4 | 2.0 | 7.2
CC(C)(C)OC(=O)N1CCCC(C(=O)Nc2cccc(C(=O)NCCc3ccccc3)c2)C1 (centres undefined) | 8.6 | 2.4 | 14.4 | -9.4 | -5.3 | 8.4
O=C(Nc1c(F)cc(F)cc1Br)c1cc(-c2ccc(O)cc2)on1 | 18.3* | 1.6 | 3.2 | 6.8 | -1.7 | 2.8
Cn1c(=O)c2[nH]c(COc3ccc(C(C)(C)C)cc3)nc2n(C)c1=O | 4.0 | -14.4 | -0.2 | -4.8 | 38.9* | 13.6
Nc1ccc2cc3[nH]c4cc(N)ccc4c3nc2c1 | 35.7* | -17.9 | -14.2 | 56.8* | 57.1* | 33.2*
CCN(CC)CCOC(=O)c1c(C)oc2ccc(OC)cc12 | -7.8 | -23.6 | -0.6 | -23.8 | 25.4* | 0.1
O=C(NC(Cc1ccc2c(c1)OCO2)C(=O)NC(Cc1ccccc1)C(=O)O)c1ccccc1 (centres undefined) | -3.0 | 3.1 | -5.9 | 24.7* | 3.7 | -0.2
CSc1nc2sc3c(c2c(=O)n1C1CCCCC1)CCN(C)C3 | -5.9 | -22.7 | 7.1 | -7.1 | 29.3* | 0.8
CS(=O)(=O)Nc1ccccc1-c1ccc2nccn2c1 | -3.6 | 5.1 | 15.2 | -10.4 | -9.3 | 0.5
CCCOc1ccc(C(C(=O)OCCN(CC)CC)c2ccccc2)cc1 (centres undefined) | -1.6 | -21.7 | 13.2 | -14.5 | 98.1* | 3.6
CC(=O)c1cccc(N2C(=NC(=O)C3CCCCC3)SC3CS(=O)(=O)CC32)c1 (centres undefined) | -1.6 | 3.4 | 5.7 | -7.2 | -0.1 | 1.4
CC[C@@H](C)[C@@H]1CN([C@@H](CN2CCC[C@H]2CN2C(N)=NC[C@H]2CC(C)C)C(C)C)C(=N)N1CCc1ccc(Cl)c(Cl)c1 | -11.4 | -27.0 | 14.1 | -0.6 | 32.1 | -0.1
Cc1nc2nc(SCC(=O)NCCN3CCOCC3)nn2c(C)c1Cc1ccccc1 | -4.1 | 1.0 | -2.6 | -3.2 | -3.8 | 0.1
c1ccc(C2[C@H]3CN(CC4CCCCC4)[C@H](c4ccccc4)C34CC2(c2cccnc2)C4)cc1 (some centres undefined) | -12.9 | -37.1 | -3.5 | -1.6 | 74.3* | 0.2
CCOC1=C2[C@@H](CN(S(=O)(=O)c3ccc(C)cc3)[C@H]2c2ccc(CC)cc2)[C@H]2C(=O)N(c3ccccc3)C(=O)[C@H]2C1 | -5.1 | -3.4 | 4.4 | 3.0 | -3.2 | -0.1

High-throughput results from PubChem.
